This is a sample that favours compounds with a hit; in the whole collection about 0.38% have one here.
Rac1 wt modul: modulators of human Rac1 wildtype GTP binding | P63000 | GST-Rac1 beads, fluorescent GTP binding, flow cytometry; actives lie on both sides; 0 = cold GTP competed, 100 = untreated | GTP binding activity (% of control), % at 10 µM | 0.27% of 190,000 active | AID 757;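 active = GTP binding activity at least 20 points away from the 100% control level, either lower or higher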
Cdc42 wt GTP: modulators (inhibitors or activators) of GTP binding to human Cdc42 wildtype; P60953; GST-Cdc42 beads, Bodipy-GTP binding, flow cytometry; actives lie on both sides; percent activity (GTP binding), % at 10 µM; 0.2% of 190,000 active;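 active = percent activity GTP binding at least 20 points away from the 100% baseline, either down as inhibitor or up as activator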;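 note: median bead fluorescence of bound Bodipy-FL-GTP at 100 nM; below 100% means less GTP binding so inhibitor and above means activator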
Target sequence (P60953 whole entry, looked up): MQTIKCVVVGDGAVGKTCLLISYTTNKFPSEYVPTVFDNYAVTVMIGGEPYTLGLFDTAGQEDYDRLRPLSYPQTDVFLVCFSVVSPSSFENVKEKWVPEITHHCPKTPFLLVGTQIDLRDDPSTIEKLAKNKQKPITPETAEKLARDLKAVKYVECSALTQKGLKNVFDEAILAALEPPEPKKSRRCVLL
Rab7 wt GTP bind: modulators of GTP binding to dog Rab7 wildtype GTPase; GST-Rab7 beads, fluorescent GTP binding, flow cytometry; actives lie on both sides; untreated = 100%, excess cold GTP = 0%; GTP binding activity (percent of control), % at 10 µM; 0.055% of 190,000 active; AID 758;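 active = fluorescent GTP binding to Rab7 beads changed by at least 20 points from the 100% baseline, either direction, mostly lower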;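 note: median green fluorescence of bound Bodipy-FL-GTP per Rab7 bead population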
HRas wt GTP bind: changes GTP binding to wildtype human HRas; P01112; 0.14% of 190,000 active; GTP binding activity, % at 10 µM; GST-Ras wt beads, Bodipy-FL-GTP binding, flow cytometry; actives lie on both sides;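 active = GTP binding activity at least 20% away from the 100% baseline, either lowered as inhibitor or raised as activator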
Target sequence (P01112 whole entry, looked up): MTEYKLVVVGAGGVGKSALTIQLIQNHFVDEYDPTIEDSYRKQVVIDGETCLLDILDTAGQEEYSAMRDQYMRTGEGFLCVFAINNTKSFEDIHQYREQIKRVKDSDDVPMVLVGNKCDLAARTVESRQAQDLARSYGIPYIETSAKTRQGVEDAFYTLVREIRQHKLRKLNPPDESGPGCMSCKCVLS
Rac1 act GTP bind: human Rac1 activated mutant GTP binding change. P63000. GST-Rac1 activated beads, fluorescent GTP binding, flow cytometry; actives lie on both sides; 100% means binding = to untreated wells. percent activity (GTP binding), % at 10 µM. 0.11% of 190,000 active. AID 764;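 active = GTP binding at least 20 percentage points away from the 100% baseline, in either direction, so actives lie on both sides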
Rab2A wt mod: changes GTP binding to wildtype dog Rab2A, up or down. P61105. GST-Rab2 wt beads, Bodipy-GTP binding, flow cytometry. GTP binding activity, % at 10 µM. 0.19% of 190,000 active. AID 760;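 active = GTP binding activity at least 20 points away from 100%, either lowered or raised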
Hits are given with their value; i = inactive; [ ] = another dose, or the depositor's remark.

SMILES | Rac1 wt modul | Cdc42 wt GTP | Rab7 wt GTP bind | HRas wt GTP bind | Rac1 act GTP bind | Rab2A wt mod
O=C1OCC2=C1C(c1ccccc1)CC(=O)N2c1ccc(F)cc1 (stereo not drawn) | i | i | i | i | i | i
COc1ccccc1C(=O)N=Nc1c(O)[nH]c2ccc([N+](=O)[O-])cc12 | 45 | 51 | 66 | 53 | 66 | 51
O=C(O)c1cc([N+](=O)[O-])ccc1NCc1ccccc1Cl | 146[activator] | 129[activator] | i | 125[activator] | 133[activator] | 129[activator]
CC1Cc2ccccc2N1S(=O)(=O)c1cccc(C(=O)NCCCO)c1 (stereo not drawn) | 123[activator] | i | i | i | i | i
COc1ccccc1C(=O)Nc1nc(-c2ccc3c(c2)OCCO3)cs1 | 78 | 78 | i | i | 78 | i
COc1ccc(CN(Cc2ccc(C(=O)O)cc2)C(=S)Nc2ccc(C)cc2)cc1OC | i | i | i | i | i | i
O=C(CSc1ccc2nnc(-c3ccccn3)n2n1)Nc1nccs1 | 54 | 65 | i | 68 | 73 | 62
O=C(NNc1nc(-c2ccccc2)c2cc(Br)ccc2n1)c1ccc(S(=O)(=O)N2CCOCC2)cc1 | 67.0 | i | i | i | i | 75.0
CC(C)C(NCc1c(Cl)cccc1Cl)C(=O)O (stereo not drawn) | 124[activator] | i | i | i | i | i
Cc1cc(C)nc(NC(=O)c2ccc(COc3ccccc3Cl)cc2)c1 | i | i | i | i | i | i
Nc1nc2c(c(=O)[nH]1)C(c1cccc3ccccc13)C1=C(N2)c2ccccc2C1=O (stereo not drawn) | 74 | 79 | i | i | i | 79
COC(=O)COc1ccc(/C=N/NC(=O)c2ccc(N(Cc3ccccc3)S(C)(=O)=O)cc2)cc1 | 76 | i | i | i | i | 76
Cc1ccc(S(=O)(=O)Nc2ccc3nc(-c4cccn4C)[nH]c3c2)cc1 | i | i | i | i | i | i
Nc1nonc1C(=O)NCCN=Cc1ccccc1O | i | i | i | i | i | i
CCc1nnc(NS(=O)(=O)c2ccc(Nc3ccc4nonc4c3[N+](=O)[O-])cc2)s1 | 77 | i | i | 77 | i | 76
O=C(CCc1ccc(S(=O)(=O)NCCc2ccccc2)cc1)Nc1ccc2c(c1)OCO2 | 33 | 35 | 24 | 39 | 35 | 34
O=C(N/N=C/c1c(O)n(-c2ccccc2Cl)c(=O)c2ccccc12)c1cccnc1 | i | i | i | i | i | i
Cc1ccc(N=Nc2c(N)[nH]n3c(=O)cc(-c4ccccc4)nc23)cc1 | 79 | 79 | i | i | 77 | 78
COc1cccc(-n2nnnc2S(C)(=O)=O)c1 | i | 72 | i | i | 70 | i
Nc1nonc1C(=O)NCCN=Cc1cc(Cc2ccccc2)cc(Br)c1O | 128[activator] | 125[activator] | i | i | i | 122[activator]
CC1=NC(=O)C(N=Nc2ccccc2C(=O)O)N1c1ccccc1 (stereo not drawn) | 79 | i | i | i | i | i
Cc1ccc(NC(=O)Nc2ccnc(-c3cccnc3)n2)cc1 | i | 65 | i | 67 | i | 64
CC1SC(C)C(=O)N(CC(=O)NC2CCCCC2)C1=O (stereo not drawn) | i | i | i | i | i | i
O=C(N/N=C/c1c(O)n(Cc2ccccc2)c(=O)c2ccccc12)c1cccnc1 | 55.0 | 65.0 | i | 78.0 | 68.0 | 71.0
O=c1[nH]c(=O)c2nnc(N/N=C\c3ccc(O)cc3)nc2[nH]1 | 54 | 60 | i | 63 | 74 | 59
SMILES | Rac1 wt modul | Cdc42 wt GTP | Rab7 wt GTP bind | HRas wt GTP bind | Rac1 act GTP bind | Rab2A wt mod
CCC(CC)C(=O)c1c[nH]c(C(=O)N2CCN(c3ccccc3)CC2)c1 | i | i | i | i | i | i
O=C(N=Nc1c(O)[nH]c2ccc([N+](=O)[O-])cc12)c1cc(-c2ccccc2Cl)nc2ccccc12 | i | i | i | i | i | i
Cc1ccc(S(=O)(=O)N2CCC(NC(=O)c3cccc(C)c3)CC2)cc1 | i | i | i | i | i | i
COC(=O)/C=C/C(=O)Nc1cccnc1 | i | i | i | i | i | i
Cc1ccc(CS(=O)(=O)c2ccccc2-c2nnc(-c3ccc(Cl)cc3)o2)cc1 | i | i | 77 | i | i | i
Cc1cc(NCc2ccccn2)n2c(nc3ccccc32)c1C#N | 66 | 72 | 78 | 75 | i | 70
Nc1ccc2c(c1)C(=O)C(=O)c1ccccc1-2 | i | 70 | i | i | i | i
O=C(COC(=O)/C=C/c1cccs1)Nc1ccc2ccccc2c1 | 74.0 | 73.0 | i | i | 76.0 | 76.0
CC(C)Oc1cccc(C(=O)NC(=S)NCc2cccnc2)c1 | i | i | i | i | i | i
COc1ccc(-c2noc(C(=O)NCc3ccc(F)cc3)n2)cc1OC | i | i | i | i | i | i
CCC(=O)Nc1nc(-c2ccc3c(c2)OCCO3)cs1 | i | i | i | i | i | i
Cn1ncc(Cl)c1C(=O)NC(=S)Nc1sc2c(c1C#N)CCCCC2 | i | i | i | i | i | i
COc1ccc(/C=N/NC(=O)c2ccco2)cc1Cn1nc(C)c([N+](=O)[O-])c1C | i | i | i | i | i | i
COc1ccccc1OCC(=O)NCCSCc1cccc(Cl)c1 | i | i | i | i | i | i
C(=N\N(Cc1ccccc1)c1ccccc1)/c1cccnc1 | i | i | i | i | i | i
COC(=O)CCC/C=C1/SCC(NC(=O)c2ccccc2)/C1=N/O (stereo not drawn) | i | i | i | i | i | i
CC(C)N=C(NS(=O)(=O)c1ccccc1)C(Cl)(Cl)Cl | i | i | i | i | i | i
COc1ccc(Cn2c(O)c(/C=N/NC(=O)c3cccnc3)c3ccccc3c2=O)cc1 | 60.0 | 68.0 | i | i | 72.0 | i
COc1ccc(CC(=O)Nc2ccc(C(=O)Nc3nccs3)cc2)cc1OC | i | 73 | i | 77 | i | 73
O=C(NCc1ccc2c(c1)OCO2)c1ccc(CSCc2cccc(Cl)c2)o1 | i | 79 | i | i | i | i
Cc1ccccc1NC(=O)c1cc2c(C)nc3ccccc3c2o1 | i | i | i | i | i | i
Cc1cc(-c2nnc3n2N=C(c2ccc(-c4ccccc4)cc2)CS3)n[nH]1 | 75.0 | 76.0 | i | 78.0 | i | 79.0
COc1ccc(-n2cccc2/C=C2/NC(=O)N(c3cccc(Cl)c3)C2=O)cc1 | i | i | i | i | i | i
Cc1ccc(CSc2nnc(-c3ccccc3N)c(=O)[nH]2)cc1 | 120[activator] | i | i | i | i | i
O=C(CCCN1C(=O)/C(=C/c2ccccc2Cl)SC1=S)NNC(=O)c1ccccc1Cl | i | i | i | i | i | i
O=C(NNc1nc(-c2ccccc2)c2cc(Br)ccc2n1)c1ccc(S(=O)(=O)N2CCCCC2)cc1 | i | i | i | i | i | i

Bioassay records from PubChem BioAssay.
